# Experimental data: the supplement of paper PMC12494721
# Where a name gives a salt, the structure may show the parent alone.
# How the values were obtained:
# Settings in all cases: incubation time: 27 h, anaerobic, 37 °C;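 for the amine columns active = adjusted P below 0.05 in both replicates with a change the same way and a mean fold change under 0.8 or over 1.25; inactive = the rest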
# [1] = system: Clostridium sporogenes DSM 1664; assay: growth (OD595) fold change vs plate DMSO controls (fold change (ratio)); higher = more growth
# Method in brief: (§1)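 The 96-well mGAM cultures had been kept anaerobic for 27 h at 37 °C before being shaken and read at 595 nm. Blank subtraction, compound background correction with 20 µM compound solutions in water, and a calibration factor of 5 turned the readings into OD. Growth is given as the fold change versus the median of plate DMSO controls. Fold changes above 1.5 were set to NA, and the values are means of 2 biological replicates.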
# [2] = system: Escherichia coli IAI1; assay: as above
# Method in brief: as §1
# [3] = system: Klebsiella aerogenes DSM 30053; assay: as above
# Method in brief: as §1
# [4] = system: Ruminococcus gnavus DSM 108212; assay: as above
# Method in brief: as §1
# [5] = system: Klebsiella aerogenes DSM 30053; assay: fold change of Histamine concentration vs plate DMSO controls (fold change (ratio)); higher = more amine produced, active = hit call of the paper (significant change in both replicates, either direction)
# Method in brief: (§2)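 Amines were quantified by LC–triple-quadrupole MS in dynamic MRM mode against external calibration curves, with drift correction within each batch. The samples were whole anaerobic mGAM cultures of four gut bacterial strains, grown for 27 h at 37 °C in 80 µL wells and extracted with cold acetonitrile/methanol with 0.1% formic acid, then centrifuged. Values are reported as fold change over DMSO controls on the same plate. The mean of 2 biological replicates is given.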
# [6] = system: Clostridium sporogenes DSM 1664; assay: fold change of Tryptamine concentration vs plate DMSO controls (fold change (ratio)); higher = more amine produced, active = hit call of the paper (significant change in both replicates, either direction)
# Method in brief: as §2
# [7] = system: Ruminococcus gnavus DSM 108212; assay: as above
# Method in brief: as §2
# [8] = system: Escherichia coli IAI1; assay: fold change of Putrescine concentration vs plate DMSO controls (fold change (ratio)); higher = more amine produced, active = hit call of the paper (significant change in both replicates, either direction)
# Method in brief: as §2
# [9] = system: Klebsiella aerogenes DSM 30053; assay: as above
# Method in brief: as §2
# [10] = system: Escherichia coli IAI1; assay: fold change of Cadaverine concentration vs plate DMSO controls (fold change (ratio)); higher = more amine produced, active = hit call of the paper (significant change in both replicates, either direction)
# Method in brief: as §2
# [11] = system: Klebsiella aerogenes DSM 30053; assay: as above
# Method in brief: as §2
# [12] = system: Ruminococcus gnavus DSM 108212; assay: fold change of 2-Phenylethylamine concentration vs plate DMSO controls (fold change (ratio)); higher = more amine produced, active = hit call of the paper (significant change in both replicates, either direction)
# Method in brief: as §2
Structure (SMILES),growth [1],growth [2],growth [3],growth [4],fold change of Histamine concentration [5],fold change of Tryptamine concentration [6],fold change of Tryptamine concentration [7],fold change of Putrescine concentration [8],fold change of Putrescine concentration [9],fold change of Cadaverine concentration [10],fold change of Cadaverine concentration [11],fold change of 2-Phenylethylamine concentration [12]
O=C(NCCNCC(O)COc1ccc(O)cc1)N1CCOCC1 (stereo unspecified) [Xamoterol hemifumarate] (20 µM),1.1,0.989,0.983,1,1.06 (inactive),0.992 (inactive),0.889 (inactive),1.03 (inactive),1.03 (inactive),1 (inactive),0.986 (inactive),0.868 (inactive)
COc1ccc2cc([C@@H](C)C(=O)O)ccc2c1 [(R) Naproxen sodium salt] (20 µM),0.979,1.08,1.07,0.811,1.03 (inactive),1.07 (inactive),1.05 (inactive),0.951 (inactive),0.974 (inactive),0.956 (inactive),1 (inactive),1.11 (inactive)
Nc1c2ccccc2nc2ccccc12 [Aminacrine] (20 µM),0.903,1.11,0.922,1.45,1.07 (inactive),0.923 (inactive),0.911 (inactive),1.15 (inactive),0.952 (inactive),1.29 (active),0.964 (inactive),0.947 (inactive)
COC(=O)CCc1ccc(OCC(O)CNC(C)C)cc1 (stereo unspecified) [Esmolol hydrochloride] (20 µM),0.978,0.87,0.987,0.947,0.88 (inactive),0.972 (inactive),1.1 (inactive),0.959 (inactive),0.988 (inactive),1.09 (inactive),1.02 (inactive),1.07 (inactive)
CCC1=C(C)CN(C(=O)NCCc2ccc(S(=O)(=O)NC(=O)N[C@H]3CC[C@H](C)CC3)cc2)C1=O [Glimepiride] (20 µM),1.02,1.03,1.02,0.969,0.985 (inactive),0.934 (inactive),0.995 (inactive),0.976 (inactive),0.997 (inactive),1.04 (inactive),0.993 (inactive),1.02 (inactive)
"OC(CCN1CCCCC1)(c1ccccc1)C1CCCCC1 (stereo unspecified) [Trihexyphenidyl-D,L hydrochloride] (20 µM)",1.05,1.11,1.02,0.865,0.954 (inactive),1.01 (inactive),0.874 (inactive),1.17 (inactive),0.97 (inactive),0.697 (inactive),0.984 (inactive),0.92 (inactive)
CN(C)CCN1C(=O)c2ccccc2N(C)c2ccccc21 [Dibenzepine hydrochloride] (20 µM),1.02,0.993,0.972,0.677,1.06 (inactive),0.993 (inactive),1.03 (inactive),1.01 (inactive),1.01 (inactive),1.02 (inactive),0.985 (inactive),1.06 (inactive)
CC1CCc2c(N3CCC(O)CC3)c(F)cc3c(=O)c(C(=O)O)cn1c23 (stereo unspecified) [Nadifloxacin] (20 µM),0.00717,0.0576,0.316,0.383,0.5 (active),0.0474 (active),0.271 (active),0.763 (inactive),1.16 (inactive),0.267 (active),0.982 (inactive),0.362 (active)
CCCc1cc(=O)[nH]c(=S)[nH]1 [Propylthiouracil] (20 µM),0.934,1.06,0.995,1.05,0.972 (inactive),1.03 (inactive),1.04 (inactive),1.05 (inactive),1.01 (inactive),0.974 (inactive),0.995 (inactive),1.03 (inactive)
CCN(CC)CC#CCOC(=O)C(O)(c1ccccc1)C1CCCCC1 (stereo unspecified) [Oxybutynin chloride] (20 µM),1.01,0.971,1,0.917,1.01 (inactive),1.01 (inactive),0.977 (inactive),1.01 (inactive),1.02 (inactive),0.909 (inactive),1.01 (inactive),1.01 (inactive)
CC(/C=C1\SC(=S)N(CC(=O)O)C1=O)=C\c1ccccc1 [Epalrestat] (20 µM),1.15,0.964,1.05,0.896,1.05 (inactive),1.01 (inactive),1.16 (inactive),1.14 (inactive),0.992 (inactive),0.932 (inactive),1.12 (inactive),1.44 (inactive)
CC[C@H]1OC(=O)[C@H](C)[C@@H](O[C@H]2C[C@@](C)(OC)[C@@H](O)[C@H](C)O2)[C@H](C)[C@@H](O[C@@H]2O[C@H](C)C[C@H](N(C)C)[C@H]2O)[C@](C)(O)C[C@@H](C)[C@@H]2N[C@@H](COCCOC)O[C@H]([C@H]2C)[C@]1(C)O [Dirithromycin] (20 µM),0.228,0.961,0.964,0.419,0.987 (inactive),0.0683 (active),0.134 (active),0.956 (inactive),0.991 (inactive),0.998 (inactive),1.01 (inactive),0.146 (active)
CC(=O)Nc1c(I)c(C(=O)N[C@H]2C(O)O[C@H](CO)[C@@H](O)[C@@H]2O)c(I)c(N(C)C(C)=O)c1I (stereo partly specified) [Metrizamide] (20 µM),1.03,1.22,1.04,0.799,0.994 (inactive),1.05 (inactive),1.06 (inactive),1.22 (inactive),0.994 (inactive),0.971 (inactive),1 (inactive),1.08 (inactive)
CCC(=O)c1ccc(O)cc1 [Paroxypropione] (20 µM),0.967,0.989,0.996,1,1.03 (inactive),0.946 (inactive),1.02 (inactive),1.01 (inactive),1.02 (inactive),1.01 (inactive),1.01 (inactive),0.952 (inactive)
Clc1ccc2c(c1)C(N1CCNCC1)=Nc1ccccc1O2 [Amoxapine] (20 µM),1.21,1.03,1.01,1.37,0.961 (inactive),0.943 (inactive),0.983 (inactive),0.994 (inactive),0.974 (inactive),1.02 (inactive),1 (inactive),0.952 (inactive)
CS(=O)(=O)CCNCc1ccc(-c2ccc3ncnc(Nc4ccc(OCc5cccc(F)c5)c(Cl)c4)c3c2)o1 [Lapatinib] (20 µM),1.05,1.05,1.02,1.01,1.03 (inactive),0.977 (inactive),1.03 (inactive),0.977 (inactive),1.02 (inactive),1.04 (inactive),1.01 (inactive),0.999 (inactive)
O=C1O[C@H]([C@@H](O)CO)C(O)=C1O [Ascorbic acid] (20 µM),1.01,1.03,0.981,0.975,1.08 (inactive),1.05 (inactive),1.06 (inactive),1.01 (inactive),0.978 (inactive),1.03 (inactive),1.04 (inactive),1.03 (inactive)
"c1cc2ccc3ccc4ccc5cccc6c(c1)c2c3c4c56 [Benzo-[g,h,i]perylene] (20 µM)",0.921,1.01,1.06,1.05,1.04 (inactive),1.02 (inactive),0.905 (inactive),1.04 (inactive),1.01 (inactive),1 (inactive),0.976 (inactive),0.88 (inactive)
NC(N)=Nc1nc(CSCC/C(N)=N/S(N)(=O)=O)cs1 [Famotidine] (20 µM),0.878,0.928,0.855,0.824,1.04 (inactive),1.02 (inactive),1.03 (inactive),1.03 (inactive),0.999 (inactive),0.975 (inactive),0.99 (inactive),1.07 (inactive)
COC(=O)C1=C(C#N)NC(C)=C(C(=O)OC(C)C)C1c1cccc([N+](=O)[O-])c1 (stereo unspecified) [Nilvadipine] (20 µM),1.01,1.18,0.953,0.932,0.971 (inactive),1.1 (inactive),1.24 (inactive),1.15 (inactive),0.936 (inactive),1.03 (inactive),1.02 (inactive),1.44 (active)
CC(C)OC(=O)C(C(=O)OC(C)C)=C1SC=CS1 [Malotilate] (20 µM),1.09,1.07,1.08,1.16,0.94 (inactive),0.958 (inactive),0.956 (inactive),1.07 (inactive),1.04 (inactive),0.949 (inactive),1.02 (inactive),0.88 (inactive)
N[C@@H](Cc1ccc(O)c(O)c1)C(=O)O [Levodopa] (20 µM),1.09,0.977,0.989,0.94,1.05 (inactive),1.03 (inactive),1.03 (inactive),1 (inactive),1.02 (inactive),0.975 (inactive),0.997 (inactive),1.04 (inactive)
COc1ccc(-c2noc(CC(=O)O)c2-c2ccc(OC)cc2)cc1 [Mofezolac] (20 µM),0.876,1.01,1,1.21,1.05 (inactive),0.988 (inactive),0.979 (inactive),1.03 (inactive),1 (inactive),0.987 (inactive),0.993 (inactive),0.96 (inactive)
